The values that follow come from PubChem BioAssay (EPA / NIEHS).

Results filed as inconclusive are left out. Active and inactive are the calls of the source. Rule for the calls, unless noted: active = hit-call score of the fitted dose curve at least 0.9, where 1 is the maximum; inconclusive = response in the unintended direction; inactive = score below 0.9.

Read-out in assay [1]: UDP glucuronosyltransferase (UGT1A6), UGT1A6 (gene 54578)
Kind of assay: LTEA_HepaRG_UGT1A6: Life Technologies and Expression Analysis (LTEA) Assay for UDP glucuronosyltransferase (UGT1A6) using HepaRG (AID 2283539; active = hit-call score of the fitted dose curve at least 0.9, where 1 is the maximum; inactive = score below 0.9). The conditions noted are these: mRNA level, 48 h; actives raise or lower the signal. In a few lines:
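Endpoint is UGT1A6 transcript induction or loss in a human liver cell line, quantified by TaqMan qRT-PCR 48 h after dosing. Concentrations ran from 100 uM downward in half-log steps in 0.5% DMSO; activity was fitted in both directions versus vehicle.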

Read-out in assay [2]: X-box binding protein 1 (XBP1), XBP1 (gene 7494)
In words: LTEA_HepaRG_XBP1: Life Technologies and Expression Analysis (LTEA) Assay for X-box binding protein 1 (XBP1) using HepaRG (AID 2283540; active = hit-call score of the fitted dose curve at least 0.9, where 1 is the maximum; inactive = score below 0.9). The note with it: mRNA level, 48 h; actives raise or lower the signal. In a few lines:
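Human HepaRG monolayers receive test chemical for 48 h across an eight-point half-log series starting at 100 uM. XBP1 mRNA gain or loss is scored against DMSO by qRT-PCR.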

Assay [3] in a line: LTEA_HepaRG_LDH_cytotoxicity: Cytotoxicity Assessment in the Life Technologies and Expression Analysis (LTEA) Assay (AID 2283563).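 For AC50: LDH activity released into spent culture medium as a marker of cell death.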 The method in brief:
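Human HepaRG hepatic cells are treated with test chemicals for 48 h at up to 100 uM in 0.5% DMSO. Cytotoxicity is scored from medium LDH against the vehicle control.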

Assay [4] in a line: TOX21_p53_BLA_p2_viability: Viability Assessment in the Tox21 HCT-116 p53 Agonism Beta-lactamase Assay, Phase 2 (AID 2283591).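 Note: actives lower the ATP signal meaning cytotoxicity.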 The method in brief: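 HCT116 p53-bla cells, 4000/well, dosed after 5 h plating (217-fold dilution of DMSO stocks) and incubated 16 h at 37C. Viability taken as cellular ATP by CellTiter-Glo luminescence after 30 min RT; signal loss marks cytotoxicity.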

Assay [5] has as its target Cellular tumor antigen p53 (Homo sapiens) (UniProt P04637). Kind of assay: TOX21_p53_BLA_p2_ratio: Tox21 HCT-116 p53 Agonism Beta-lactamase Assay, Ratio, Phase 2 (AID 2283592). The method in brief: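 An inducible beta-lactamase reporter in HCT116 cells signals p53 pathway activation. After 16 h chemical exposure at 37C, cells load CCF4-AM substrate for 2 h at room temperature; activity is the cleaved/uncleaved emission ratio relative to DMSO.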

Assay [6] is described as follows: TOX21_p53_BLA_p3_viability: Viability Assessment in the Tox21 HCT-116 p53 Agonism Beta-lactamase Assay, Phase 3 (AID 2283593).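 Note: cells exposed to compound for 16 h before reading.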 The method in brief: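 HCT116 cells, 4000/well, dosed 5 h after plating by pin transfer (217-fold dilution from DMSO stock) and incubated 16 h at 37C, 5% CO2. Viability read as ATP luminescence with CellTiter-Glo after 30 min at room temperature.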

A short description of assay [7]: TOX21_p53_BLA_p4_viability: Viability Assessment in the Tox21 HCT-116 p53 Agonism Beta-lactamase Assay, Phase 4 (AID 2283597).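 Note: hits lower the luminescence signal meaning cytotoxicity.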 The method in brief: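 Compound exposure of HCT116 cells lasts 16 h at 37C, 5% CO2, with DMSO stocks diluted 217-fold. Cellular ATP is then quantified by CellTiter-Glo luminescence after 30 min at room temperature.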
Assay [8] is described as follows: TOX21_p53_BLA_p5_viability: Viability Assessment in the Tox21 HCT-116 p53 Agonism Beta-lactamase Assay, Phase 5 (AID 2283600). The method in brief:
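Counter-readout for cytotoxicity: ATP-dependent luminescence from CellTiter-Glo, read in the beta-lactamase wells after 30 min at RT, following a 16 h compound exposure at 37C.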

The nature of assay [9]: Tanguay_ZF_120hpf_MORT_legacy: (Legacy) Oregon State University Tanguay Lab 120 Hour Post-fertilization zebrafish Assay for Mortality (AID 2283633). In a few lines:
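Mortality endpoint from a multiplexed whole-embryo zebrafish screen. Dechorionated wild-type embryos received compound at 6 hpf and remained under static exposure at 28C until 120 hpf, with death noted as a present/absent call.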

The nature of assay [10]: Tanguay_ZF_120hpf_YSE_legacy: (Legacy) Oregon State University Tanguay Lab 120 Hour Post-fertilization zebrafish Assay for Yolk Sac Edema (AID 2283634).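 For AC50: actives raise the incidence of yolk sac edema above the DMSO baseline.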 In a few lines:
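Readout: presence or absence of yolk sac edema at 120 hpf, fitted upward against DMSO controls. Exposure ran statically from 6 hpf in dechorionated embryos kept at 28C.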

A short description of assay [11]: Tanguay_ZF_120hpf_EYE_legacy: (Legacy) Oregon State University Tanguay Lab 120 Hour Post-fertilization zebrafish Assay for Eye Malformation (AID 2283636).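 Note: binary presence or absence of eye malformation scored by brightfield in 120 hpf larvae.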 In a few lines: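 Dechorionated Tropical 5D zebrafish embryos, one per well from 6 hpf, static exposure to 120 hpf at 28C, 0.64% DMSO. Eye malformation scored present/absent by brightfield; dead embryos not scored.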

Assay [12] in a line: Tanguay_ZF_120hpf_SNOU_legacy: (Legacy) Oregon State University Tanguay Lab 120 Hour Post-fertilization zebrafish Assay for Snout Malformation (AID 2283637). In a few lines: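 Dechorionated tropical 5D wild-type zebrafish embryos exposed statically from 6 to 120 hpf at 28C, one per well, in 0.64% DMSO. Snout malformation scored as present/absent by brightfield at 120 hpf; dead embryos not scored.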

Assay [13] in a line: Tanguay_ZF_120hpf_JAW_legacy: (Legacy) Oregon State University Tanguay Lab 120 Hour Post-fertilization zebrafish Assay for Jaw Malformation (AID 2283638). The method in brief:
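Static waterborne exposure of dechorionated wild-type (Tropical 5D) zebrafish from 6 to 120 hpf at 28C, 0.64% DMSO vehicle; 5uM trimethyltin chloride served as positive control. Jaw morphology recorded as binary at 120 hpf.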

Assay [14] in a line: Tanguay_ZF_120hpf_PE_legacy: (Legacy) Oregon State University Tanguay Lab 120 Hour Post-fertilization zebrafish Assay for Pericardial Edema (AID 2283640).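 For AC50: potency for increased incidence of pericardial edema versus DMSO baseline.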 The method in brief:
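Read-out is the presence or absence of pericardial edema at 120 hpf under brightfield, with gain of signal fitted against DMSO controls. Larvae (5D wild-type) were statically exposed at 28C with 0.64% final DMSO.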

The target in assay [15] is Cellular tumor antigen p53 (Homo sapiens) (UniProt P04637). Kind of assay: TOX21_p53_BLA_p3_ratio: Tox21 HCT-116 p53 Agonism Beta-lactamase Assay, Ratio, Phase 3 (AID 2283596). In a few lines:
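HCT116 p53-bla cells (4000/well) given compound in DMSO (217-fold dilution) after 5 h, incubated 16 h at 37C. CCF4-AM substrate 2 h at room temperature; 460/530 nm emission ratio, gain fitted against DMSO.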

Assay [16] shares this target. In words: TOX21_p53_BLA_p5_ratio: Tox21 HCT-116 p53 Agonism Beta-lactamase Assay, Ratio, Phase 5 (AID 2283599). The method in brief:
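HCT-116 p53-bla cells (4000/well) plated 5 h, dosed with compound (217-fold DMSO dilution) for 16 h at 37 C; CCF4-AM substrate 2 h at room temperature. Activity is the 460/530 nm emission ratio (405 nm excitation), fitted in gain-of-signal direction versus DMSO.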

For assay [17] the target is unchanged. In words: TOX21_p53_BLA_p4_ratio: Tox21 HCT-116 p53 Agonism Beta-lactamase Assay, Ratio, Phase 4 (AID 2283601). The method in brief: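 HCT-116 p53 beta-lactamase reporter cells (4000/well) preincubated 5 h, then compound (217-fold dilution of DMSO stock) for 16 h at 37C. CCF4-AM substrate added 2 h at room temperature; 460/530 nm emission ratio fitted upward versus DMSO.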

Assay [18] is described as follows: Tanguay_ZF_120hpf_AXIS_legacy: (Legacy) Oregon State University Tanguay Lab 120 Hour Post-fertilization zebrafish Assay for Body Axis Malformation (AID 2283635).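 For AC50: potency for an increased fraction of larvae scored with body axis malformation.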 In a few lines:
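Static 6–120 hpf chemical exposure of dechorionated wild-type 5D zebrafish, one per well at 28C; morphology endpoint scored binary at 120 hpf relative to DMSO control.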

Assay [19] in a line: Tanguay_ZF_120hpf_OTIC_legacy: (Legacy) Oregon State University Tanguay Lab 120 Hour Post-fertilization zebrafish Assay for Otic Vesicle Malformation (AID 2283639). In a few lines:
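Tropical 5D wild-type zebrafish embryos were exposed statically in sealed, foil-covered plates at 28C until 120 hpf, with 0.64% (vol/vol) DMSO final. Otic vesicle malformation was scored present/absent by brightfield microscopy, with DMSO as baseline.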

Sequence of Cellular tumor antigen p53 (Homo sapiens) (P04637 whole entry, looked up): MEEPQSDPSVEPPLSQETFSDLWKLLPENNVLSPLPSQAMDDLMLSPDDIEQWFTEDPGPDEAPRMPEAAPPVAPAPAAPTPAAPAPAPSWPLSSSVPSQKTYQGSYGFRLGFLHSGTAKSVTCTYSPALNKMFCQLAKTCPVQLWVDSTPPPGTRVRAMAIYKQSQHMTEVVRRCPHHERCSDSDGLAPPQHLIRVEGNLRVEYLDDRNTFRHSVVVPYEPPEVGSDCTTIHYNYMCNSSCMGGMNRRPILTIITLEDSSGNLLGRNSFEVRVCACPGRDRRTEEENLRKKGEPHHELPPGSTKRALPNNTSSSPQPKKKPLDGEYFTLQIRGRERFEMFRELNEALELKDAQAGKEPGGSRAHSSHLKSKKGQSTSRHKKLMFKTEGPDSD

On to `COC(=O)CSc1cc(N=c2sc(=O)n3n2CCCC3)c(F)cc1Cl`, for which the result in assay [1], in assay [2], in assay [3], in [4], in [5] and in assay [6] was inactive. For the same molecule, the outcome in assay [7], in [8], in [9], in assay [10], in [11] and in assay [12] was inactive. For the same molecule, the molecule was called inactive in assay [13] and in [14].
As to `CCCCCCC(C)OC(=O)COc1nc(F)c(Cl)c(N)c1Cl` (stereo not given), the molecule was called inactive in assay [1], in [2], in assay [3], in assay [15], in assay [16] and in [8]. Moreover, the result in assay [9], in [10], in assay [18], in [11], in [19] and in assay [14] was inactive. Further, the AC50 is 70.8 µM (active) in assay [4], 82.3 µM (active) in [5], 76.9 µM (active) in assay [7] and 87.2 µM (active) in assay [17].
Take `CCOC(=O)C(C)Oc1ccc(Oc2cnc3cc(Cl)ccc3n2)cc1` (stereo not given): the result in assay [1], in assay [2], in assay [3], in assay [9], in assay [10] and in [18] was inactive. Also, the molecule was called inactive in [11], in assay [12], in assay [13], in [19] and in assay [14].
For `O=C(O)C1(C(=O)Nc2ccc(Cl)cc2Cl)CC1`, the AC50 was 79.6 µM (active) in assay [1]; 69.2 µM (active) in assay [2]; 18.6 µM (active) in assay [5]; 46.1 µM (active) in [17]; 32.3 µM (active) in assay [10]; 10 µM (active) in [18]. Besides, the AC50 in assay [14] is 41.9 µM (active). Besides, the outcome in assay [3], in assay [4], in assay [6], in [15], in [7] and in assay [16] was inactive. Also, the call in [8], in [9], in assay [11], in assay [12], in [13] and in [19] was inactive.
As for `CCCCCOC(=O)COc1cc(N2C(=O)C3=C(CCCC3)C2=O)c(F)cc1Cl`, the result in assay [1], in [2], in [3], in assay [9], in assay [10] and in assay [18] was inactive. The result in assay [11], in assay [12], in [13], in assay [19] and in [14] was inactive.
For the molecule `CCOC(=O)NCCOc1ccc(Oc2ccccc2)cc1`, the call in [1], in [2], in [4], in assay [6], in [15] and in assay [7] was inactive. Further, the result in [16], in assay [8], in assay [17], in assay [9], in assay [10] and in assay [18] was inactive. Also, the molecule was classed as inactive in assay [11], in assay [12], in assay [13], in assay [19] and in [14]. Also, the AC50 in assay [3] is 82.2 µM (active); in [5] it was 38.1 µM (active).
As to `CCSC(=O)N(CC(C)C)CC(C)C`, the result in [1], in assay [2], in assay [3], in assay [15], in assay [7] and in assay [16] was inactive. The result in [17], in [9], in assay [10], in assay [18], in [11] and in assay [12] was inactive. The call in [13], in [19] and in assay [14] was inactive.

As a reminder, the AC50 is the concentration giving half of the maximal activity seen.
